Experiment [1] can be described thus: ATG_CRE_CIS: Attagene CIS-FACTORIAL HepG2 Assay for human cAMP Responsive Element (CRE) binding protein 3 (AID 2282926). The conditions noted are these: HepG2 CRE cis-reporter, Attagene multiplexed mRNA; actives raise or lower the signal. Summed up: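 Transfected HepG2 were treated for 24 hours, then RNA was extracted and reporter cDNA amplified with sequence-specific primers. Labelled fragments were separated by capillary electrophoresis, and the CRE signal was fitted bidirectionally with DMSO as baseline.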

Experiment [2] addresses CCAAT/enhancer-binding protein beta (Homo sapiens) (UniProt P17676). Kind of experiment: ATG_C_EBP_CIS: Attagene CIS-FACTORIAL HepG2 Assay for human CCAAT/Enhancer Binding Protein (C/EBP) beta (AID 2282927). The conditions noted are these: HepG2 Attagene cis-factorial transcription factor reporter; actives raise or lower the signal. Summed up:
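HepG2 transiently transfected with multiplexed reporter units under cis-regulatory promoters reporting endogenous C/EBPb activity. After 24 h exposure, reporter mRNA assayed by RT-PCR, fluorescent labelling, HpaI digestion and capillary electrophoresis; bidirectional fitting versus DMSO.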

Experiment [3] can be described thus: ATG_CMV_CIS: Attagene CIS-FACTORIAL HepG2 Assay for human CMV (Internal Marker) (AID 2282928).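 Further: endpoint acts as a background internal control marker rather than a target.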 The conditions noted are these: HepG2 CMV promoter reporter, transcription factor profiling; actives raise or lower the signal. Summed up: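 Endogenous transcription factor activity read in HepG2 via transfected cis-promoter reporter units. After 24 h dosing, reporter mRNA measured by RT-PCR/capillary electrophoresis; gain or loss of signal fit relative to DMSO.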

A short description of experiment [4]: ATG_DR4_LXR_CIS: Attagene CIS-FACTORIAL HepG2 Assay for human Liver X Receptor (LXR), DR4 submotif (AID 2282929). The conditions noted are these: HepG2 Attagene DR4 cis-reporter, mRNA transcription; actives raise or lower the signal. Summed up:
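After transient transfection with multiplexed cis-promoter reporter units, HepG2 cells received test chemicals for 24 h. Reporter mRNA induction, detected by fluorescence after RT-PCR and capillary electrophoresis, was scored relative to DMSO.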

Experiment [5] concerns the target Aryl hydrocarbon receptor (Homo sapiens) (UniProt P35869). As to the kind of experiment: ATG_Ahr_CIS: Attagene CIS-FACTORIAL HepG2 Assay for human Aryl Hydrocarbon Receptor (Ahr) (AID 2282930). The conditions noted are these: HepG2 AhR cis-factorial reporter transcription; actives raise or lower the signal. Summed up:
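HepG2 cells transiently transfected with cis-element-driven multiplexed reporter units; endogenous AhR activity read as reporter mRNA 24 h after dosing, via RT-PCR, 6-FAM labelling, HpaI digestion and capillary electrophoresis. Bidirectional fit relative to DMSO.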

A short description of experiment [6]: ATG_AP_1_CIS: Attagene CIS-FACTORIAL HepG2 Assay for human Activator Protein 1 (AP-1) (AID 2282931). The conditions noted are these: HepG2 Attagene cis-factorial AP-1 reporter mRNA; actives raise or lower the signal. Summed up:
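After 24 h incubation with test chemical, RNA from transfected HepG2 cells was reverse-transcribed, amplified, fluorescently labelled and digested before capillary electrophoresis. Reporters were driven by cis-regulatory promoters; activity fitted bidirectionally versus DMSO.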

Experiment [7] can be described thus: ATG_AP_2_CIS: Attagene CIS-FACTORIAL HepG2 Assay for human Activator Protein 2 (AP-2) (AID 2282932). The conditions noted are these: HepG2 AP-2 cis-reporter, Attagene transcription factor profiling; actives raise or lower the signal. Summed up: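 HepG2 cells transiently transfected with cis-element reporter units and exposed for 24 h. Reporter mRNA measured by RT-PCR, FAM labelling, HpaI digestion and capillary electrophoresis. Changes in either direction fitted relative to DMSO.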

Experiment [8] in a line: ATG_BRE_CIS: Attagene CIS-FACTORIAL HepG2 Assay for human Bone Morphogenetic Protein (BMP) Response Element (BRE) (AID 2282933). The conditions noted are these: HepG2 BMP response element reporter, Attagene transcription factor profiling; actives raise or lower the signal. Summed up: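 Endogenous transcription factor activity at a BMP response element was monitored in transfected HepG2 cells 24 h after dosing. Fluorescent RT-PCR products were resolved by capillary electrophoresis, and activity was fitted in both directions versus DMSO.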

Experiment [9] concerns the target Retinoic acid receptor alpha (Homo sapiens) (UniProt P10276). Kind of experiment: ATG_DR5_RAR_CIS: Attagene CIS-FACTORIAL HepG2 Assay for human Retinoic Acid Receptor Alpha (RARE), DR5 submotif (AID 2282934). The conditions noted are these: HepG2 Attagene cis-factorial RARE DR5 reporter, mRNA; actives raise or lower the signal. Summed up:
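HepG2 cells transiently transfected with multiplexed reporter units; DR5 cis-element drives reporter through endogenous transcription factors. After 24 h dosing, reporter mRNA quantified by RT-PCR, fluorescent labeling, HpaI digestion and capillary electrophoresis; bidirectional fitting versus DMSO.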

Experiment [10] has as its target Transcription factor E2F1 (Homo sapiens) (UniProt Q01094). As to the kind of experiment: ATG_E2F_CIS: Attagene CIS-FACTORIAL HepG2 Assay for human E2F Transcription Factor 1 (AID 2282935). The conditions noted are these: HepG2 Attagene cis-reporter, E2F reporter RNA transcripts; actives raise or lower the signal. Summed up:
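Endogenous E2F1 activity read through cis-promoter reporter units transfected into HepG2. After 24 h compound treatment, reporter mRNA measured by RT-PCR, HpaI digestion and capillary electrophoresis. Bidirectional fit versus DMSO.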

Experiment [11] in a line: ATG_E_Box_CIS: Attagene CIS-FACTORIAL HepG2 Assay for human Enhancer Box (E-box) (AID 2282936). The conditions noted are these: HepG2 E-box cis-reporter transcription, actives raise or lower the signal. Summed up:
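HepG2 cells transiently transfected with multiplexed cis-element reporter units, dosed 24 h; reporter mRNA quantified by RT-PCR, 6-FAM labelling, HpaI digestion and capillary electrophoresis. E-box (USF1) signal fitted bidirectionally vs DMSO.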

A short description of experiment [12]: ATG_M_61_CIS: Attagene CIS-FACTORIAL HepG2 Assay for M61 Transcription Factor (Internal Marker) (AID 2282937). The conditions noted are these: HepG2 Attagene CIS-FACTORIAL M61 internal marker reporter; actives raise or lower the signal. Summed up:
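Using transiently transfected HepG2 liver cells, reporter transcript levels were assessed 24 h post-dosing by RT-PCR and capillary electrophoresis. Changes in either direction were fitted relative to DMSO controls.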

A short description of experiment [13]: ATG_EGR_CIS: Attagene CIS-FACTORIAL HepG2 Assay for human Early Growth Response 1 (EGR1) (AID 2282938). The conditions noted are these: HepG2 Attagene CIS-FACTORIAL EGR reporter mRNA; actives raise or lower the signal. Summed up:
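Fluorescent capillary-electrophoresis signal of reporter cDNA fragments serves as read-out. HepG2 cells bear transiently transfected cis-promoter reporter units and are exposed 24 h; gain- or loss-of-signal is fitted against DMSO.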

Experiment [14] is described as follows: ATG_M_19_CIS: Attagene CIS-FACTORIAL HepG2 Assay for M19 Transcription Factor (Internal Marker) (AID 2282939). The conditions noted are these: HepG2 Attagene CIS-FACTORIAL M19 internal marker reporter; actives raise or lower the signal. Summed up:
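Background-control endpoint from a multiplexed HepG2 reporter panel. Cells carrying cis-regulated reporter constructs are treated 24 h, then reporter transcripts are amplified, fluorescently labelled and sized by capillary electrophoresis. DMSO defines baseline.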

Experiment [15] in a line: ATG_Ets_CIS: Attagene CIS-FACTORIAL HepG2 Assay for human Erythroblast Transformation Specific (ETS) (AID 2282941). The conditions noted are these: HepG2 ETS cis-reporter transcription, actives raise or lower the signal. Summed up:
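Steps: transfect HepG2 with multiple reporter units; treat compound 24 h; isolate RNA, DNase-treat, reverse-transcribe; PCR-amplify, label with 6-FAM, digest with HpaI; separate by capillary electrophoresis. Activity fitted both directions versus DMSO.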

Experiment [16] concerns the target Hepatocyte nuclear factor 3-beta (Homo sapiens) (UniProt Q9Y261). Kind of experiment: ATG_FoxA2_CIS: Attagene CIS-FACTORIAL HepG2 Assay for human Forkhead box A2 (FOXA2) (AID 2282942). The conditions noted are these: HepG2 cis-reporter transcription factor activity, 24 h; actives raise or lower the signal. Summed up: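 Fluorescence signal of reporter cDNA fragments, separated by capillary electrophoresis, reflects endogenous transcription factor activity in transfected HepG2 after 24 h. Both increases and decreases fitted against DMSO.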

Experiment [17] in a line: ATG_FoxO_CIS: Attagene CIS-FACTORIAL HepG2 Assay for human Forkhead box O (FoxO) (AID 2282943). The conditions noted are these: HepG2 Attagene cis-reporter, FoxO element, mRNA; actives raise or lower the signal. Summed up: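 HepG2 cells transiently transfected with cis-element-driven reporter units report endogenous FoxO activity. After 24 h chemical exposure, reporter mRNA quantified by RT-PCR, fluorescent labeling, HpaI digestion and capillary electrophoresis; bidirectional fit versus DMSO.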

Experiment [18] in a line: ATG_GATA_CIS: Attagene CIS-FACTORIAL HepG2 Assay for human GATA Binding Protein (AID 2282944). The conditions noted are these: HepG2 GATA cis-element reporter, Attagene multiplex mRNA; actives raise or lower the signal. Summed up: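 Endogenous transcription factor activity was captured through cis-promoter-driven reporters in transfected HepG2 cells. After 24 h exposure, reporter transcripts were quantified by RT-PCR with fluorescent capillary electrophoresis, and responses fitted both directions against DMSO.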

Experiment [19] in a line: ATG_GLI_CIS: Attagene CIS-FACTORIAL HepG2 Assay for human Zinc Finger Protein GLI1 (AID 2282945). The conditions noted are these: HepG2, Attagene cis-factorial reporter mRNA, GLI element; actives raise or lower the signal. Summed up:
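Transiently transfected HepG2 cells report endogenous transcription factor activity via cis-element-driven reporter units. After 24 h compound exposure, reporter mRNA was measured by RT-PCR with capillary electrophoresis; bidirectional fitting against DMSO baseline.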

The nature of experiment [20]: ATG_ERE_CIS: Attagene CIS-FACTORIAL HepG2 Assay for Estrogen Response Element (ERE) (AID 2282940). The conditions noted are these: HepG2 ERE cis-reporter, Attagene RNA transcript; actives raise or lower the signal. Summed up: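 Cells used were human hepatoma HepG2, transfected with multiple reporter transcription units under cis-regulatory promoters. Reporter mRNA, read 24 h post-dosing via fluorescent RT-PCR products on capillary electrophoresis, was fitted bidirectionally relative to DMSO.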

The source made the active and inactive calls. How the source made its calls: active means hit-call score of the fitted dose curve at least 0.9, where 1 is the maximum; inactive means score below 0.9.

Sequence of Hepatocyte nuclear factor 3-beta (Homo sapiens) (Q9Y261 whole entry, looked up, the tested form may be a part): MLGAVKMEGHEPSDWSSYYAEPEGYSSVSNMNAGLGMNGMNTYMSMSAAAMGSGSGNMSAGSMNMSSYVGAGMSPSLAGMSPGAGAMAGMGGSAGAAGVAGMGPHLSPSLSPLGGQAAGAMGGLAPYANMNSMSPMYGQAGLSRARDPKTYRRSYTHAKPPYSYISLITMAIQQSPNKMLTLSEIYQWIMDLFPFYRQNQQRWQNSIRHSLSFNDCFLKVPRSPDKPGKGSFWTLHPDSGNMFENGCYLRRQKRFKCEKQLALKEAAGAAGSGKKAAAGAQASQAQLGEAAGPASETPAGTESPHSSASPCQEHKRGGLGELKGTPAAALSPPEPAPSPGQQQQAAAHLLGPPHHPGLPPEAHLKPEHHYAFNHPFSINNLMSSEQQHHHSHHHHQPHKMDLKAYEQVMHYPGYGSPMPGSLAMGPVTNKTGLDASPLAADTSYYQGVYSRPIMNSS
Sequence of Aryl hydrocarbon receptor (Homo sapiens) (P35869 whole entry, looked up): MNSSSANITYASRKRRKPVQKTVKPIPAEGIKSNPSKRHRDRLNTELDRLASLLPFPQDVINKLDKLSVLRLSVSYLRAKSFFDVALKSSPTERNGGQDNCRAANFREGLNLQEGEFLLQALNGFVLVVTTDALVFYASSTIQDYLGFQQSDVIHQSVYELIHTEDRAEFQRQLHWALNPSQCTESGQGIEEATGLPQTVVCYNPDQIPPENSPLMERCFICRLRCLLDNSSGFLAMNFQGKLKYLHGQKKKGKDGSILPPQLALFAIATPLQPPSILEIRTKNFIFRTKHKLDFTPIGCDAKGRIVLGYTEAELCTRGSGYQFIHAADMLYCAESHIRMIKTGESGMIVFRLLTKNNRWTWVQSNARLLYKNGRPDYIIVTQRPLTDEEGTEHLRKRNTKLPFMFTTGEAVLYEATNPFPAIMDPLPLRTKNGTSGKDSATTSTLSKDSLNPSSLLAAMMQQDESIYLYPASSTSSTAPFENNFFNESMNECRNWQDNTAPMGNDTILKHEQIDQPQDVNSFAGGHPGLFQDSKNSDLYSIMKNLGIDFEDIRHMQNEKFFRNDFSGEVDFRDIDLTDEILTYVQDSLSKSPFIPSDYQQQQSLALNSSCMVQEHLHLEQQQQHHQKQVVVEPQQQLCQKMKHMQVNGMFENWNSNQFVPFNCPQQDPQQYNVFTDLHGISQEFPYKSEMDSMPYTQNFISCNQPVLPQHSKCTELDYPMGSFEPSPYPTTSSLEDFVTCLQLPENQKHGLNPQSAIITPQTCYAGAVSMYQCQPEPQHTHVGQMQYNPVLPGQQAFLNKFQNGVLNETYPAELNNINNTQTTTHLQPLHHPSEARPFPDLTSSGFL
Sequence of Retinoic acid receptor alpha (Homo sapiens) (P10276 whole entry, looked up): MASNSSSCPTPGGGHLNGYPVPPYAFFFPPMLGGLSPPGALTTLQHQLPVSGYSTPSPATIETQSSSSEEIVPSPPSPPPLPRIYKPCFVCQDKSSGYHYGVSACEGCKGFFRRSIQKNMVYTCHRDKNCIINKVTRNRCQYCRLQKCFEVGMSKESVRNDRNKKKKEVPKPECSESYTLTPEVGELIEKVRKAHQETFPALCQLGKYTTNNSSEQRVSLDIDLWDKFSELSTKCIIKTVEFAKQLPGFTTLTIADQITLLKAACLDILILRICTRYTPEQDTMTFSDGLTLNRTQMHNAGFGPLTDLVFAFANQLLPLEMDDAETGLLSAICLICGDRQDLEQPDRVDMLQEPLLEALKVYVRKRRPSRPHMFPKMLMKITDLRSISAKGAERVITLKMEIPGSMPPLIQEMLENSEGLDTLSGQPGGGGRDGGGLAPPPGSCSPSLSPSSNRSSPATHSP
Sequence of CCAAT/enhancer-binding protein beta (Homo sapiens) (P17676 whole entry, looked up): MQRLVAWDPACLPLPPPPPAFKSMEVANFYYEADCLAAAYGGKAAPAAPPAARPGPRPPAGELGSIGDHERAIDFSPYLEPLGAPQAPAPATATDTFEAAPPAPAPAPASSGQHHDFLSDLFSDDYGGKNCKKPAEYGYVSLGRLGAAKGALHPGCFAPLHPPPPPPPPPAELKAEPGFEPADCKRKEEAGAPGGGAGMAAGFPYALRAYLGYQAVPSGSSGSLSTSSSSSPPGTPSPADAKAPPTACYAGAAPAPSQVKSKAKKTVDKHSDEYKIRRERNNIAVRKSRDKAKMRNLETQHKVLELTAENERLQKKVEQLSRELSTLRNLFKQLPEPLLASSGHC
Sequence of Transcription factor E2F1 (Homo sapiens) (Q01094 whole entry, looked up): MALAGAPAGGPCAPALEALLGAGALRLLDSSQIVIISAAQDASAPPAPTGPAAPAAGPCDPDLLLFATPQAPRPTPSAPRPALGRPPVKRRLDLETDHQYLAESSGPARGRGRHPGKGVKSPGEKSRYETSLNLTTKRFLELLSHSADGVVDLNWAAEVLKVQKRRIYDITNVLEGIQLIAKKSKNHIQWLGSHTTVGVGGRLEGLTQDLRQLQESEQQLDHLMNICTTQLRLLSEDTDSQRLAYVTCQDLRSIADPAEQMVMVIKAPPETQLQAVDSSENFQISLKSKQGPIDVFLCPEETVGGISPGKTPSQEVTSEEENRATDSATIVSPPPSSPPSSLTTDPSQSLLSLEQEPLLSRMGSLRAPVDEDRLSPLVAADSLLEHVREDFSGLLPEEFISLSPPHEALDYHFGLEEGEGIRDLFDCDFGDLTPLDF

`CCNCCO`: the compound was classed as inactive in experiment [1], in experiment [2], in experiment [3], in experiment [4], in [5] and in experiment [6]. Moreover, the result in [7], in experiment [8], in [9], in experiment [10], in experiment [11] and in [12] was inactive. Further, the result in experiment [13], in experiment [14], in experiment [15], in experiment [16], in [17] and in [18] was inactive. In addition, the compound was called inactive in [19].

For the compound `O=C(Nc1ccc2c(O)c(N=Nc3ccc(N=Nc4ccc(S(=O)(=O)O)cc4)cc3)c(S(=O)(=O)O)cc2c1)c1ccccc1`, the result in experiment [1], in [2], in experiment [3], in experiment [4], in experiment [5] and in experiment [6] was inactive. The compound was called inactive in experiment [7], in experiment [9], in experiment [10], in [11], in [12] and in experiment [13]. The outcome in experiment [14], in experiment [20], in [15], in experiment [16], in experiment [17] and in experiment [18] was inactive. The compound was classed as inactive in experiment [19]. The AC50 (in general, the midpoint of the concentration-response curve, whichever way the signal moves) in experiment [8] is 66.8 µM (active).

`CC(C)OCCO`: the call in [1], in experiment [2], in experiment [3], in [4], in [5] and in [6] was inactive. Moreover, the compound was classed as inactive in experiment [7], in experiment [8], in [9], in [10], in experiment [11] and in experiment [12]. The outcome in experiment [13], in [14], in [15], in experiment [16], in experiment [17] and in experiment [18] was inactive. Moreover, the compound was classed as inactive in [19].

As for `CCC(Cl)C(Cl)C(Cl)CC(Cl)C(Cl)C(C)Cl` (stereo unspecified), the result in experiment [1], in experiment [2], in experiment [5], in experiment [7], in experiment [9] and in experiment [10] was inactive. Moreover, the outcome in [12], in [13], in [14], in experiment [15], in [16] and in [17] was inactive. Also, the outcome in experiment [18] and in experiment [19] was inactive. The AC50 in experiment [3] is 47.7 µM (active); in experiment [4], 9.99 µM (active); in experiment [6], 55.7 µM (active); in experiment [8], 116 µM (active); in [11], 83.9 µM (active).

As for `O=[N+]([O-])c1cccc(Cl)c1`, the result in [1], in [2], in experiment [3], in [4], in [5] and in experiment [6] was inactive. The result in experiment [7], in [8], in [9], in experiment [10], in experiment [11] and in experiment [12] was inactive. For the same compound, the compound was classed as inactive in [13], in [14], in [20], in [15], in experiment [16] and in [17]. Besides, the outcome in experiment [18] and in experiment [19] was inactive.

With `CN(C)c1ccncc1`, the call in [1], in experiment [2], in experiment [3], in experiment [4], in experiment [5] and in experiment [6] was inactive. For the same compound, the call in experiment [7], in [8], in experiment [9], in [10], in [11] and in experiment [12] was inactive. Besides, the compound was classed as inactive in experiment [13], in [14], in experiment [20], in [15], in experiment [16] and in [17]. For the same compound, the compound was classed as inactive in [18] and in experiment [19].

With `O=C(O)CNc1ccccc1`, the result in experiment [1], in experiment [2], in experiment [3], in experiment [4], in experiment [6] and in experiment [7] was inactive. Besides, the compound was called inactive in experiment [8], in [9], in experiment [10], in experiment [11], in experiment [12] and in experiment [13]. Besides, the compound was classed as inactive in [14], in experiment [15], in experiment [16], in [17], in experiment [18] and in [19]. For the same compound, in experiment [5], the AC50 was 15.1 µM (active).
